Assay results from PubChem BioAssay AID720517 (National Center for Advancing Translational Sciences (NCATS), 2013).
Inconclusive results are not listed. Where a call stands in place of a potency, no number is given. Calls of active or inactive are those of the source. The call rests on the fitted dose curve; in most records, active means well fitted activation curve with a large enough effect; inconclusive means small, poorly fitted or top-dose-only effect; inactive means flat fitted curve, though single readings scatter.

Test: qHTS for Inhibitors of Cell Surface uPA Generation: FP59 Counterscreen for Cherry-picked Compounds
Details: FP59 anthrax toxin cytotoxicity counterscreen, cells; series mostly up to 115 µM

| SMILES | Potency |
| --- | --- |
| Cc1ccc(NC(=O)CSc2nncn2N)cc1C | inactive |
| COc1cc(CNCCc2ccccc2)cc(Br)c1OCC(=O)Nc1ccccc1C | inactive |
| NC(=O)c1cc2ccncc2c2ccccc12 | inactive |
| COc1ccc(NC(=O)CN2C(=O)CSc3ncccc32)cc1 | inactive |
| CCOC(=O)CN1C(=O)N[C@@H](c2ccccc2)C(C(C)=O)=C1C | inactive |
| O=C(Cc1n[nH]c(=O)c2ccccc12)Nc1cccc(S(=O)(=O)N2CCCCCC2)c1 | inactive |
| CC(=O)c1ccc(NC(=O)CN2CCN(c3ccccc3)CC2)cc1 | inactive |
| Cc1oc2c(Cl)c(Cl)c(O)c(CN(C)C)c2c1C(=O)c1ccc(Cl)cc1 | inactive |
| C=CCn1c(SCCN2C(=O)c3ccccc3C2=O)nc2scc(-c3ccc(F)cc3)c2c1=O | inactive |
| COc1ccc(C(=O)NCC(=O)N/N=C/c2c(C)[nH]c3ccccc23)cc1 | inactive |
| COc1ccc(C(=O)NNC(=O)Cc2ccc(Cl)cc2)cc1 | inactive |
| COc1cccc(CNC(=O)C2CCCN(S(=O)(=O)c3ccc4c(c3)C(C)(C)C(=O)N4C)C2)c1 (configuration not stated) | inactive |
| CN(CCC#N)C(=S)Nc1ccc(Oc2ccccc2)cc1 | inactive |
| Cn1cccc1Cc1nnc(SCC(=O)Nc2ccc3c(c2)OCCO3)n1-c1ccc(F)cc1 | inactive |
| Cc1ccc(-n2ncc(C(=O)NC3CC3)c2C2CCN(C(=O)OC(C)(C)C)CC2)cc1 | inactive |
| Cc1ccc(S(=O)(=O)NCC(=O)OC(C)C(=O)NCc2ccc3c(c2)OCO3)cc1 (configuration not stated) | inactive |
| COc1cccc(NC(=O)N2C3CCCC2CC(NC(C)=O)C3)c1 (configuration not stated) | inactive |
